As a reminder, the inhibition is the relative decrease from the control value, in per cent.

Consider 7 compounds from PubChem BioAssay.

The structures appear in SMILES notation. Unmarked numbers belong to inactive results. No rule for the calls is given here.

The test deals with Pantothenate synthetase (Mycobacterium tuberculosis (strain ATCC 25618 / H37Rv)) (UniProt P9WIL5). Kind of test: Recombinant Mtb pantothenate synthetase (PanC) inhibitors, coupled enzyme, confirmatory (AID 375).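 Also: 0% = full reaction with vehicle and 100% = no enzyme background.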 Particulars: coupled enzyme assay; at 10 µM, hits give high values.
Pantothenate synthetase (Mycobacterium tuberculosis (strain ATCC 25618 / H37Rv)), sequence (P9WIL5 whole entry, looked up): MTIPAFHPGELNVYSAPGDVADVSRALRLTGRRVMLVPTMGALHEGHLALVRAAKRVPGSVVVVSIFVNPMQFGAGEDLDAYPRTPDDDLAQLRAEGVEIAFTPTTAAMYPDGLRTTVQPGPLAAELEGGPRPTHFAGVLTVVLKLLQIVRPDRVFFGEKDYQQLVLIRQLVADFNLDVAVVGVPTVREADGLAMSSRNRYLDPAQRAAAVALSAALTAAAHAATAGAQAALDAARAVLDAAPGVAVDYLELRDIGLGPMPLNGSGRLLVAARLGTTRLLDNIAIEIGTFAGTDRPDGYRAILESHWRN
`CCCS(=O)(=O)N1CCC(C(=O)NCCN2CCCC2)CC1`: the inhibition was 0%.

As to `COc1ccc(-c2cc3nc(C)c(CCC(=O)NCc4ccco4)c(C)n3n2)c(OC)c1`, the inhibition is 0%.

Consider `CCCCn1c(CN2CCN(CCO)CC2)nc2ccccc21`, for which the inhibition is 0%.

Regarding `CCOc1ccc(-c2cc(C(=O)N3CCN(c4ccccn4)CC3)c3ccccc3n2)cc1`, the inhibition was 2%.

Turning to `O=C(O)C1C2CCC(C2)C1C(=O)NCCCn1ccnc1` (configuration not stated), the inhibition is 12%.

Take `CC(=O)NC(Cc1ccccc1)C(=O)NC1CCN(C(=O)c2cnccn2)CC1` (configuration not stated): the inhibition is 0%.

On to `S=c1nc(C2CC2)[nH]c2ccccc12`, for which the inhibition was 0%.
